# Test results: PubChem BioAssay (EPA / NIEHS)
# Records with an inconclusive call do not appear. Calls of active or inactive are those of the source. Rule for the calls, unless noted: active = hit-call score of the fitted dose curve at least 0.9, where 1 is the maximum; inconclusive = response in the unintended direction; inactive = score below 0.9.
# Experiments:
# [1] = CCTE_Deisenroth_5AR_NBTE_donor: CCTE's 5alpha-reductase NanoBRET Target Engagement Assay […], Deisenroth Lab (AID 2284319; active = hit-call score of the fitted dose curve at least 0.9, where 1 is the maximum; inactive = score below 0.9); settings: actives raise or lower the signal
# In short: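 In this secondary endpoint, donor luminescence from SRD5A2-NanoLuc in transfected HEK293T flags artifacts. Test chemical (10 nM - 29.9 uM) is present five hours, tracer the last two; mock-tracer wells run plate-matched; data fitted bidirectionally against DMSO.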
# [2] = CCTE_Mundy_HCI_iCellGluta_NOG_NeuriteLength: CCTE's Neurite Outgrowth Assay in iCellGluta cells for Neurite Length, Mundy Lab (AID 2284318)
# In short: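 Automated high-content imaging of betaIII-tubulin (Alexa Fluor-488) and Hoechst-stained cells gave neurite length, normalized to the DMSO baseline.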
# IYD (gene 389434) = test: CCTE_GLTED_hIYD: CCTE's human Iodotyrosine Deiodinase (xIYD) Inhibition Assay, Great Lakes Toxicology and Ecology Division (GLTED) Lab (AID 2284317);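 note: cell-free human IYD enzyme made in baculovirus insect cells; iodide freed from monoiodotyrosine measured by cerium arsenite color change at 420 nm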
# In short: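 First, recombinant human IYD (baculovirus-insect cells), MIT and chemical incubated 3 h. Next, iodide isolated on Dowex. Finally, Sandell-Kolthoff rate read at 420 nm, with platewise normalization to MNT and solvent controls.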
# [3] = VALA_TUBHUV_Agonist_CellCount: Viability Assessment in the VALA Sciences human Umbilical Vein Endothelial Tubule Formation (TUBHUV) Agonism Assay (AID 2284309)
# Protocol: VALA_TUBHUV_Agonist is a cell-based, multiplexed assay that uses human umbilical vein endothelial cells (HUVEC). Measurements were taken 72 hours after chemical dosing in a 96-well plate.VALA_TUBHUV_Agonist_CellCount is the one of two assay components measured from the VALA_TUBHUV_Agonist assay. It is designed to make measurements of viability, a form of viability reporter, as detected with fluorescence intensity signals by HCS Fluorescent Imaging technology. Data from the assay component VALA_TUBHUV_Agonist_CellCount was analyzed at the endpoint, VALA_TUBHUV_Agonist_CellCount, in the positive analysis fitting direction relative to DMSO as the negative control and baseline of activity. Using a type of viability reporter, loss-of-signal activity can be used to understand viability. To generalize the intended target to other relatable targets, this assay endpoint is annotated to the cell cycle intended target family, where the subfamily is cell count.
# This HUVEC-HDF assay was designed to detect chemical suppression of tubulogenesis, i.e. antagonism. To measure tubulogenesis antagonism, HUVEC cells were co-cultured with HDF cells at a 1:3 ratio for 3-days in 10 ng/ml VEGF (i.e., favorable conditions with growth factors), then changed to assay medium containing 10 ng/ml VEGF and ToxCast compounds for an additional 3-day period. […]
# [4] = VALA_TUBIPS_Agonist_TubuleLength: VALA Sciences human iPS-derived Endothelial Tubule Formation (TUBIPS) Agonism Assay (AID 2284311)
# In short: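 Human iPS-derived endothelial cells were exposed to compound for 72 h. Tubule formation was imaged by high-content fluorescence and scored as gain of signal relative to DMSO vehicle (agonist mode).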
# [5] = VALA_TUBIPS_Antagonist_TubuleLength: VALA Sciences human iPS-derived Endothelial Tubule Formation (TUBIPS) Antagonist Assay (AID 2284313)
# In short: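 Cells grown 3 days with 10 ng/ml VEGF, then exposed to compounds in VEGF medium for another 3 days. After fixation, nuclear stain and CD31 immunofluorescence imaging gave mean total tubule length against 0.1% DMSO; suramin (100 uM) inhibition control.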
# [6] = VALA_MIGHUV2_CellCount: Viability Assessment in the VALA Sciences human Umbilical Vein Endothelial Cell Migration (MIGHUV) Assay, Area of Scratch Wound after Recovery (AID 2284314)
# In short: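 Scratch-wounded HUVEC monolayers received test chemical within 30 min, 6-point concentration response in triplicate, 0.1 % DMSO vehicle. After 24 h wound recovery, fixed cells were Hoechst-stained and nuclei imaged; loss of signal versus DMSO indicates reduced viability.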
# [7] = VALA_MIGHUV2_Bcatenin: VALA Sciences human Umbilical Vein Endothelial Cell Migration (MIGHUV) Assay, Nuclear Translocation of beta-Catenin after Recovery (AID 2284315)
# In short: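 HUVEC (4000 cells/well) scratch-wounded, dosed within 30 min over 6 concentrations in triplicate, recovered 24 h. After fixation, Hoechst and anti-beta-catenin immunofluorescence imaged for nuclear CTNB. Gain of signal versus 0.1% DMSO.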
# [8] = VALA_MIGHUV2_WoundArea: VALA Sciences human Umbilical Vein Endothelial Cell Migration (MIGHUV) Assay, Area of Scratch Wound after Recovery (AID 2284316)
# In short: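 HUVEC seeded at 9000 cells/well, scratched after 24 h; test chemical added within 30 min, 6-point concentration response in triplicate (0.1% DMSO vehicle). After 24 h wound recovery, cells fixed and Hoechst-stained nuclei in wound area imaged; Cytochalasin D reference control.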
# [9] = IUF_NPC2-5_viability_120hr: Viability Assessment at 120 hours in the Leibniz Research Institute for Environmental Medicine (IUF) Neural Progenitor Cell Migration and Differentiation Assay (NPC2-5) (AID 2284312; active = hit-call score of the fitted dose curve at least 0.9, where 1 is the maximum; inactive = score below 0.9)
# In short: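 Human fetal (GW 16-19) neural progenitor spheres of 0.3 mm were plated on poly-D-lysine/laminin in N2 differentiation medium and exposed from day 0 for 120 h, with half-medium refresh at day 3. Viability was read as alamar blue resazurin-to-resorufin fluorescence against DMSO.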
smiles,measurement,setting,value
O=C(OC1CCCCC1)c1ccccc1C(=O)OC1CCCCC1,outcome,[1],inactive
O=[N+]([O-])c1ccc(O)c([N+](=O)[O-])c1,outcome,[1],inactive
C=C(C)C(=O)[O][Sn]([CH2]CCC)([CH2]CCC)[CH2]CCC,AC50,[2],0.241 µM (active)
same,AC50,[1],5.38 µM (active)
CCC1(c2ccc(N)cc2)CCC(=O)NC1=O (configuration not stated),outcome,[1],inactive
CCC(C)(C)c1ccc(O)c(C(C)(C)CC)c1,AC50,IYD (gene 389434),37 µM (active)
CC(C)(C)c1cc(O)ccc1O,AC50,[3],11 µM (active)
same,outcome,[4],inactive
same,outcome,[5],inactive
same,AC50,[6],74.3 µM (active)
same,AC50,[7],82.8 µM (active)
same,AC50,[8],73 µM (active)
C[C@@H]1C[C@@H]([C@H](O)CC2CC(=O)NC(=O)C2)C(=O)[C@@H](C)C1,outcome,[1],inactive
CC(=O)[O][Hg][c]1ccccc1,AC50,[1],27.1 µM (active)
CCN1CCC2(CC1)COc1cc3c(cc12)N(C(=O)c1ccc(-c2ccc(-c4nnc(C)o4)cc2C)cc1)CC3,AC50,[1],2.7 µM (active)
O=C1C(Cl)=C(Cl)C(=O)c2ccccc21,AC50,IYD (gene 389434),55 µM (active)
same,AC50,[1],50 µM (active)
c1cc[c]([Hg][c]2ccccc2)cc1,outcome,[1],inactive
O=C(Nc1ccc2[nH]ccc2c1)c1cc2cc(F)ccc2n1Cc1cccc(F)c1,outcome,[1],inactive
CCC[CH2][Sn]([CH2]CCC)([CH2]CCC)[O]C(=O)c1ccccc1,outcome,IYD (gene 389434),inactive
same,AC50,[1],5.2 µM (active)
COP(=O)(OC)O/C(=C\Cl)c1cc(Cl)c(Cl)cc1Cl,AC50,[9],1.06 µM (active)
same,outcome,IYD (gene 389434),inactive
same,AC50,[2],51.5 µM (active)
ClCC(Cl)CCl,outcome,[6],inactive
same,outcome,[8],inactive
O=C1C2(Cl)C3(Cl)C4(Cl)C(Cl)(Cl)C5(Cl)C3(Cl)C1(Cl)C5(Cl)C24Cl (configuration not stated),AC50,IYD (gene 389434),40.1 µM (active)
same,AC50,[2],15 µM (active)
N#CN=C(N)N,outcome,[1],inactive
O=C(O)C(F)(F)C(F)(F)C(F)(F)C(F)(F)C(F)(F)C(F)(F)C(F)(F)C(F)(F)C(F)(F)C(F)(F)F,AC50,IYD (gene 389434),51.3 µM (active)
same,outcome,[1],inactive
C=CC#N,outcome,IYD (gene 389434),inactive
O=C(O)C(F)(F)C(F)(F)C(F)(F)C(F)(F)C(F)(F)C(F)(F)F,outcome,[2],inactive
CC(C)(c1ccccc1)c1ccc(O)c(C(C)(C)c2ccccc2)c1,AC50,IYD (gene 389434),29.2 µM (active)
C[C@H]1CCCC(=O)CCC/C=C/c2cc(O)cc(O)c2C(=O)O1,outcome,[1],inactive
C=CC(=O)OCCCCCC(C)C,outcome,IYD (gene 389434),inactive
CC(C)(C)CC(C)(C)c1ccc(O)cc1,AC50,IYD (gene 389434),66.8 µM (active)
CCOP(=S)(OCC)Oc1nc(Cl)c(Cl)cc1Cl,outcome,[9],inactive
same,outcome,[1],inactive
CCCCCCCCc1ccc(O)cc1,AC50,IYD (gene 389434),35.7 µM (active)
CC(C)(c1ccc(OCC2CO2)cc1)c1ccc(OCC2CO2)cc1 (configuration not stated),outcome,IYD (gene 389434),inactive
same,outcome,[1],inactive
